High-throughput results: PubChem, Sanford-Burnham Center for Chemical Genomics
CYP2C19 inhib = blockers of cytochrome P450 2C19 activity – biochemical, luminescence, ADME assay, primary screen; CYP2C19 Supersomes, luciferin-H EGE luminescence, 30 min; 96,000 tested, 21% active; inhibition, % at 5 µM; AID 778, 2007; P33261;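 active means CYP2C19 inhibition above a set limit at 5 µM in the primary screen, cut at about 50% in these data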;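 further: plate controls were negative control wells for no effect and 2.5 mM tranylcypromine positive control for full effect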
Target sequence (P33261 whole entry, looked up): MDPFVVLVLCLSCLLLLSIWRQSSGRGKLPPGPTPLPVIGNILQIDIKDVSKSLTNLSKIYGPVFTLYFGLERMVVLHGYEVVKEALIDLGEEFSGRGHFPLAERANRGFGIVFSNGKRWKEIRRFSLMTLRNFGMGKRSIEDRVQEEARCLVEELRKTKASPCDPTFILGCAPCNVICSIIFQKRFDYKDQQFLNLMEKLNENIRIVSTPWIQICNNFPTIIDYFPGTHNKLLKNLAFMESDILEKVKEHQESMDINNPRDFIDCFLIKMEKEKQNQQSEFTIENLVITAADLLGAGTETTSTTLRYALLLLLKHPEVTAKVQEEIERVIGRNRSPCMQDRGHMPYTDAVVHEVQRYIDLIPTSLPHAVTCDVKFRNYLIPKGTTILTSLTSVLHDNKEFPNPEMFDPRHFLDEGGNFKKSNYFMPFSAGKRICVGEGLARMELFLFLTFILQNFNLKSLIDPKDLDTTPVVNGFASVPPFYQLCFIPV
CYP2C9 inh = blockers of cytochrome P450 2C9 activity – biochemical, luminescence, ADME assay, primary screen | P11712 | CYP2C9 Supersomes, luciferin-H conversion | inhibition, % at 5 µM | 96,000 tested, 20% active;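 active means blocking of liver enzyme CYP2C9 beyond about 50% at 5 µM, limit read from the data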
CYP2C9 activ = human CYP2C9 activators, primary screen, biochemical, luminescence; recombinant CYP2C9, luciferin-H conversion; hits give high values; factor 1 = untreated enzyme, 0 = blocked; AID 1024, 2008; activation factor at 5 µM; 96,000 tested, 1.4% active;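 active means activation factor of 2 or more for CYP2C9 at a 5 µM dose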;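 further: 0 = sulfaphenazole-blocked wells and 1 = vehicle-only wells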
CYP2C19 activ = human CYP2C19 activators, primary screen, biochemical, luminescence; Cytochrome P450 2C19 (Homo sapiens), P33261; recombinant CYP2C19, luciferin-H EGE luminescence; hits give high values; 0 = fully inhibited enzyme, 1 = untreated enzyme; activation factor at 5 µM; 96,000 tested, under 10 active; AID 1025, 2008;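 active means activation factor of at least 2 at 5 µM in the primary screen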;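 further: 0 = wells with 2.5 mM tranylcypromine and 1 = vehicle-only wells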
The depositor's hits bear a star; . = no result given. Shown are actives, neighbours in structure and some others; about 31% of the full set was active somewhere.

SMILES	CYP2C19 inhib	CYP2C9 inh	CYP2C9 activ	CYP2C19 activ
CN(C)/C=C(\C#N)C(=O)c1cccc(Oc2ccc(Br)cc2)c1	92.0*	29.3	0.7	0.1
COc1ccc(-c2nnn(CC(=O)NCCc3c[nH]c4ccccc34)n2)cc1OC	63.5*	.	.	0.4
N#C/C(=C\c1cn(CCOc2ccccc2)c2ccccc12)C(=O)NCC1CCCO1 (stereo not drawn)	57.7*	92.4*	0.1	0.4
CCN(CC)S(=O)(=O)c1cccc(C(=O)N[C@H](C(=O)OCC(=O)NC(=O)NC)C(C)C)c1	31.4	23.8	0.8	0.7
CC(O)Cc1nsc(NC(=O)c2ccc(Br)o2)n1 (stereo not drawn)	-5.3	-8.0	1.1	1.1
O=C(CSc1nc2ccccc2c(=O)n1-c1cccc(C(F)(F)F)c1)NC1CC1	51.0*	31.7	0.7	0.5
COc1ccc(OC)c(-c2nc3c(C)n[nH]c(=O)c3[nH]2)c1	4.5	10.2	0.9	1
O=C(COc1ncnc2c(Cl)cc(Cl)cc12)N1CCCCC1	10.9	27.7	0.7	0.9
COc1ccc(Cn2nnnc2C(c2ccccn2)N2CCN(c3cc(Cl)ccc3C)CC2)cc1 (stereo not drawn)	97.9*	87.7*	0.1	0
COc1cc(Nc2ccccc2Cl)c([N+](=O)[O-])nc1[N+](=O)[O-]	80.9*	8.1	0.9	0.2
O=[N+]([O-])c1ccccc1/C=N/N1CCN(c2ccccn2)CC1	47.6	-27.2	1.3	0.5
CCOC(=O)C1(CCSC)NC(c2ccco2)C2C(=O)N(C)C(=O)C21 (stereo not drawn)	5.8	-7.4	1.1	0.9
CC(=O)C1(C)OC(N)=C(C#N)C(c2ccccc2)C1(C#N)C#N (stereo not drawn)	41.5	35.4	0.6	0.6
Nc1[nH]ncc1C(=O)Nc1cccc(C(F)(F)F)c1	19.0	10.2	0.9	0.8
CC(C)NC(=O)c1cc2c(-c3ccc(Cl)cc3)nn(C)c2s1	7.9	9.7	0.9	0.9
OCC1CCCN1C(=S)Nc1ccccc1 (stereo not drawn)	27.3	-8.8	1.1	0.7
O=C1C=C(NCc2ccc(Cl)cc2)CC(c2ccco2)C1 (stereo not drawn)	93.1*	60.2*	0.4	0.1
Cc1ccc(C(=O)Cn2nnc(-c3ccccc3-n3cnnn3)n2)cc1	24.1	-67.5	1.7	0.8
Cc1csc2ncc(C(=O)NCc3ccc4c(c3)OCO4)c(=O)n12	36.0	12.4	0.9	0.6
CCOC(=O)C1=C(CSc2nc(-c3ccncc3)ccc2C#N)OC(N)=C(C#N)C1c1ccc(OC)cc1 (stereo not drawn)	91.2*	94.0*	0.1	0.1
COc1ccc(S(=O)(=O)N2CCN(S(=O)(=O)c3ccc4c(c3)OCCO4)CC2)cc1C	98.9*	86.7*	0.1	0
CCN(CC)CCNc1nc(-c2ccccc2)c2c(c1C#N)CC(C)(C)OC2	10.7	28.6	0.7	0.9
Cc1cc(Cl)cc(Cl)c1OCCOc1cccc2cccnc12	39.7	-85.2	1.9	0.6
CS(=O)(=O)Nc1ccc(N2CCCCC2)c(Cl)c1	44.2	33.2	0.7	0.6
CSc1nc(Sc2ccc(Cl)cc2)c2ccccc2n1	45.7	39.2	0.6	0.5
SMILES	CYP2C19 inhib	CYP2C9 inh	CYP2C9 activ	CYP2C19 activ
CCCCCCCCCCNC(=O)C(=O)Nc1ccccn1	55.3*	1.3	1	0.4
COc1ccc(-c2noc(CSc3nc4sc(C)c(C)c4c(=O)n3-c3ccccc3)n2)cc1OC	-1.9	27.0	0.7	1
Cc1cccc2cc(C#N)c(SCC(=O)N3CC(=O)Nc4ccccc43)nc12	3.9	47.6	0.5	1
CC(C)(C)c1ccc(C(=O)OCCNC(=O)c2c(Cl)nc3ccccn23)cc1	59.1*	92.4*	0.1	0.4
Cc1ccc(CNC(=O)Cc2csc(Nc3nc(=S)[nH]c4ccccc34)n2)cc1	64.9*	82.2*	0.2	0.4
Cc1nc(SCC#N)c2c(C)c(C)sc2n1	-12.0	-18.2	1.2	1.1
Cc1ccc(CNC(=O)Nc2ccccc2)cc1	91.5*	32.2	0.7	0.1
COc1ccccc1NC(=O)c1ccc(N)cc1	15.3	-313.2	4.1*	0.8
CC(C)CNS(=O)(=O)c1ccc(C(=O)Nc2ccc3c(c2)OCCO3)cc1	-11.1	9.6	0.9	1.1
Cc1c(Cc2c(Cl)cccc2Cl)c(=O)ccn1C(C)c1ccccc1 (stereo not drawn)	90.1*	44.8	0.6	0.1
CC(C)(C)C(=O)NC(=S)Nc1cc(C(F)(F)F)ccc1N1CCOCC1	95.9*	93.7*	0.1	0
COc1ccc(NC(=O)COc2ccccc2)c(OC)c1	91.6*	83.5*	0.2	0.1
O=c1oc2ccccc2cc1-c1nc2c(s1)CCCC2	19.6	38.8	0.6	0.8
Cc1cc(OCCNCCO)cc(C)c1Cl	34.0	22.5	0.8	0.7
COc1ccc(Cn2nnnc2C(c2ccc(N(C)C)cc2)N2CCC(C)CC2)cc1 (stereo not drawn)	57.5*	52.5*	0.5	0.4
Cn1c(-c2cccc(OCc3ccccc3)c2)nc2c1c(=O)[nH]c(=O)n2Cc1ccccc1	4.6	54.2*	0.5	1
CCOC(=O)c1nnn(CC(=O)Nc2ccccc2OC)c1C(=O)OCC	54.7*	44.0	0.6	0.5
CC(C)c1ccc(-c2cc(C(=O)N3N=C(C(F)F)CC3(O)C(F)F)c3ccccc3n2)cc1 (stereo not drawn)	6.9	100.3*	0	0.9
O=C(Cc1ccc(F)cc1)NCCc1ccc(F)cc1	65.2*	52.0*	0.5	0.3
CCC1(C)Cc2c(sc(NC(=O)CCC(=O)O)c2C#N)CO1 (stereo not drawn)	-7.5	-0.2	1	1.1
C=CCn1c(SCC#N)nc2ccccc2c1=O	48.5	30.3	0.7	0.5
CC1Cc2ccccc2N1c1ncnc2nc[nH]c12 (stereo not drawn)	14.0	22.6	0.8	0.9
COc1ccc([C@@H]2[C@H]3C(=O)N(c4cccc(C(F)(F)F)c4)C(=O)[C@H]3ON2C)cc1	54.8*	36.6	0.6	0.5
CCOC(=O)CCP(=O)(O)C(O)c1ccc(OC)cc1 (stereo not drawn)	-0.4	5.5	0.9	1
O=C(Nc1ccccc1-c1ccccc1)c1cccc([N+](=O)[O-])c1	90.6*	41.5	0.6	0.1
COc1ccc(NC(=O)CN2C(=O)C(C)Oc3ccccc32)cc1 (stereo not drawn)	26.2	1.1	1	0.7
COCCNCCOCCOc1ccc(Cl)c(C)c1	32.1	-3.6	1	0.7
O=S(=O)(Nc1nc2ccccc2nc1N1CCN(c2ccccc2F)CC1)c1ccc(Cl)cc1	28.9	100.1*	0	0.7
Cc1ccc(N(CC(O)Cn2c3ccccc3c3ccccc32)S(C)(=O)=O)c(C)c1 (stereo not drawn)	7.9	5.5	0.9	0.9
CN1c2ccsc2C(O)=C(C(=S)Nc2ccc(F)c(Cl)c2)S1(=O)=O	-0.4	84.1*	0.2	1
